In experiment [1] the test system is PRMT1 (protein arginine N-methyltransferase 1). The experiment can be described thus: small molecules binding arginine methyltransferase PRMT1 – biochemical, small-molecule microarray, 635 nm fluorescence, primary screen (AID 1088).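 Further: binding of Prmt1 protein to compounds spotted on small-molecule microarray slides.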 Particulars: higher = more signal.
Experiment [2] in a line: growth effects on S. cerevisiae YJM789 – YJM789 clinical isolate, OD600, 24 h, basal, primary screen (AID 1089).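 Further: growth of clinical yeast isolate S. cerevisiae YJM 789 seeded 1000 cells per well; test concentration not given here.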 Particulars: higher = more signal, called active from +8 up or from −8 down.
Experiment [3] is described as follows: S. pombe growth modifiers, basal conditions – strain 972, OD600, 24 h, no modulator, primary screen (AID 1090).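 Further: basal condition with compound alone and no growth modifier present; test concentration not given here.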 The following applies: S. pombe 972 growth, higher = more signal, called active from +8 up or from −8 down.
The nature of experiment [4]: budding yeast growth modifiers under rapamycin – strain BY4716, OD600, 96 h, primary screen (AID 1091). Further: test concentration not given here. Particulars: S. cerevisiae BY4716 + rapamycin, higher = more signal, called active from +8 up or from −8 down.
Experiment [5] deals with Torsin-1A-interacting protein 2 (Homo sapiens) (UniProt Q8NFQ8). The experiment can be described thus: small molecules binding lysate-expressed LULL1 – cell lysate, human LULL1 lysate, 635/667 nm fluorescence, primary screen (AID 1092).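 Further: probe is lysate of COS7 cells overexpressing human LULL1; score merges per-feature 667 nm fluorescence with signal-to-noise.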 Particulars: small-molecule microarray, hLULL1 lysate binding, 635 nm fluorescence; higher = more signal.
Experiment [6] is described as follows: optical density change of DRC41 E. coli – strain DRC41, OD650, 24 h, E. coli filamentation project, primary screen (AID 1093).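 Further: MC1000 strain lacking acrAB efflux and sulA so SOS filamentation is blocked; test concentration not given here.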 The following applies: E. coli DRC41 growth, higher = more signal, called active from +8 up or from −8 down.
Experiment [7] can be described thus: probe aLefty2 binding to arrayed compounds – biochemical, biotinylated probe, 635/667 nm fluorescence, primary screen (AID 1094).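 Further: score merges spot fluorescence near 667 nm with spot signal-to-noise ratio.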 The following applies: small-molecule microarray, higher = more signal.
Experiment [8] relates to Noggin (protein binding on small-molecule microarray). In words: small molecules binding Noggin protein – biochemical, 635/667 nm fluorescence, primary screen (AID 1095).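 Further: score merges 667 nm feature fluorescence with signal to noise over triplicate slides.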 The following applies: 635 nm fluorescence, higher = more signal.
For experiment [9], the target named is Neurogenic locus notch homolog protein 3 (Homo sapiens) (UniProt Q9UM47). In words: small molecules binding NOTCH3 protein – biochemical, 635/667 nm fluorescence, primary screen (AID 1096). The following applies: small-molecule microarray, 635 nm fluorescence, higher = more signal.
Experiment [10] is described as follows: probe aEGFR binding to arrayed compounds – biochemical, biotinylated probe, 635/667 nm fluorescence, primary screen (AID 1097).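 Further: probe is a biotinylated anti-EGFR antibody binding compounds printed on slides; score combines fluorescence near 667 nm and signal to noise of each spot.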 The following applies: small-molecule microarray, higher = more signal.
The subject of experiment [11] is Plasmodium falciparum Sir2 (PF13_0152, Sir2A). In words: Plasmodium falciparum Sir2A binding compounds – biochemical, small-molecule microarray, 635 nm fluorescence, primary screen (AID 1098).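 Further: score merges spot fluorescence intensity with its signal-to-noise ratio.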 The following applies: fluorescence 635 nm, higher = more signal.
Experiment [12] can be described thus: probe aDKK1 binding to arrayed compounds – biochemical, biotinylated probe, 635/667 nm fluorescence, primary screen (AID 1099).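 Further: score merges 667nm spot fluorescence with signal to noise across triplicate slides; reference of the scale not given here.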 Particulars: small-molecule microarray, higher = more signal.
Experiment [13] can be described thus: probe aCHRDL2 binding to arrayed compounds – biochemical, biotinylated probe, 635/667 nm fluorescence, primary screen (AID 1100). Particulars: small-molecule microarray, higher = more signal.
Experiment [14] can be described thus: change in splice reporter luminescence, either direction, cell-based, HEK293, spliceosome inhibition project, primary screen (AID 1101).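 Further: HEK293 cells carrying a splicing-competent luciferase reporter gene; test concentration not given here.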 Particulars: HEK293 splicing luciferase reporter, 24 h, higher = more signal, called active from +8 up or from −8 down. A general note: Reporter assays use an easily measured gene product as a stand-in for the process of interest.

Experiment [15] concerns the target Fibroblast growth factor 10 (Homo sapiens) (UniProt O15520). The experiment can be described thus: compounds binding fibroblast growth factor 10 – biochemical, small-molecule microarray, 635 nm fluorescence, primary screen (AID 1102). The following applies: FGF10 binding, fluorescence 635 nm, higher = more signal.
Experiment [16] relates to glycogen synthase kinase-3 (GSK3A per assay name; protocol says GSK3B). The experiment can be described thus: compounds binding glycogen synthase kinase-3 – biochemical, small-molecule microarray, 635 nm fluorescence, GSK3A, primary screen (AID 1103). Further: the record names both GSK3A and GSK3B. The following applies: fluorescence 635 nm, higher = more signal.
The target of experiment [17] is Epidermal growth factor receptor (Homo sapiens) (UniProt P00533). In words: compounds binding epidermal growth factor receptor – biochemical, small-molecule microarray, 635 nm fluorescence, primary screen (AID 1104).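 Further: score merges 667 nm emission intensity with spot signal to noise over triplicate slides.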 The following applies: EGFR binding, higher = more signal.
Experiment [18] addresses Follistatin-related protein 3 (Homo sapiens) (UniProt O95633). In words: compounds binding follistatin-related protein 3 – biochemical, small-molecule microarray, 635 nm fluorescence, primary screen (AID 1105).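 Further: score merges emission near 667 nm and signal to noise per printed spot across three slides.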 The following applies: FSTL3 binding, higher = more signal.
The target of experiment [19] is Dickkopf-related protein 1 (Homo sapiens) (UniProt O94907). The experiment can be described thus: small molecules binding DKK1 protein – biochemical, small-molecule microarray, 635 nm fluorescence scan, primary screen (AID 1106).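 Further: score merges emission near 667 nm with signal to noise over three replicate slides.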 Particulars: higher = more signal.
Experiment [20] concerns Inhibin beta A chain (activin A). In words: small molecules binding activin A – biochemical, small-molecule microarray, 635 nm fluorescence scan, primary screen (AID 1107).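 Further: mouse activin A protein probed at 4.33 µg/mL on printed slides; score merges bound-protein fluorescence near 667 nm with spot signal-to-noise.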 Particulars: INHBA, higher = more signal.

Structures are written as SMILES. Active and inactive are the calls of the source.

Dickkopf-related protein 1 (Homo sapiens), sequence (O94907 whole entry, looked up): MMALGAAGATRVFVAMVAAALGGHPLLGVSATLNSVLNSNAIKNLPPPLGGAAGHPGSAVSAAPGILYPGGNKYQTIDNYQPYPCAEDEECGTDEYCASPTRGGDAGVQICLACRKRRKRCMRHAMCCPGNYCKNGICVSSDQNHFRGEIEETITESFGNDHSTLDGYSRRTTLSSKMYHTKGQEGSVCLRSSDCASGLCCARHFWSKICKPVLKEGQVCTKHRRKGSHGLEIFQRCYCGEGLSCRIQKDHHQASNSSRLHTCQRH
Epidermal growth factor receptor (Homo sapiens), sequence (P00533 whole entry, looked up): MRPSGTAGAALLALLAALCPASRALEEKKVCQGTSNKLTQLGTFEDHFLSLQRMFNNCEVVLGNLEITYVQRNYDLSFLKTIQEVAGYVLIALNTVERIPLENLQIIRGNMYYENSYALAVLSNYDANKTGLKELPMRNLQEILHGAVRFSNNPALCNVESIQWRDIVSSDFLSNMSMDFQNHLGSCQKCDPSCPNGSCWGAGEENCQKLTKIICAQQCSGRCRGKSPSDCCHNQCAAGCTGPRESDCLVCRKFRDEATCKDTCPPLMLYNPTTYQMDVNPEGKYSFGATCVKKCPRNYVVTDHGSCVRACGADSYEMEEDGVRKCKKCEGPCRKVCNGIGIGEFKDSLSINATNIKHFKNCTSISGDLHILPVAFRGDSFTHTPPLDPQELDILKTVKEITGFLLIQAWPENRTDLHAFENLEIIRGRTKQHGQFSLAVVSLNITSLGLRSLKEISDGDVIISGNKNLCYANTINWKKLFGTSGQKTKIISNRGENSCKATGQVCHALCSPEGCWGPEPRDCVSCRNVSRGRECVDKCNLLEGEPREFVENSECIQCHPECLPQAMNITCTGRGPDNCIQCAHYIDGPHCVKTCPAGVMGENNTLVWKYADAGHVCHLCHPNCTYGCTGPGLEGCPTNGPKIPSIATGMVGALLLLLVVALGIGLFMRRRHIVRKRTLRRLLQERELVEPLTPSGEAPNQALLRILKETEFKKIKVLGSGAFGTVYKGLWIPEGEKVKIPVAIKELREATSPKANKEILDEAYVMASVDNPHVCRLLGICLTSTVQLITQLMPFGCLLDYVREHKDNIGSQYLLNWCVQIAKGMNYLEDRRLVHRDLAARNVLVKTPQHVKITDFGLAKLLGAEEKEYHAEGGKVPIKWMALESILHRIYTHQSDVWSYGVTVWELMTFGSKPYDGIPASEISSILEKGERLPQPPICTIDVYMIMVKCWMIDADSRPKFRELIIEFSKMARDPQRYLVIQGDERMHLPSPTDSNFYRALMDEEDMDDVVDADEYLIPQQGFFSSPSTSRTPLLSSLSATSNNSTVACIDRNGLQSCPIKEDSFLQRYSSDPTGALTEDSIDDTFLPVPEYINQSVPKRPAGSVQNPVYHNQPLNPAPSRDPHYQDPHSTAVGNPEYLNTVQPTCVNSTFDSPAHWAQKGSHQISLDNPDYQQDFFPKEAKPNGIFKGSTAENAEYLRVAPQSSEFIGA
Fibroblast growth factor 10 (Homo sapiens), sequence (O15520 whole entry, looked up): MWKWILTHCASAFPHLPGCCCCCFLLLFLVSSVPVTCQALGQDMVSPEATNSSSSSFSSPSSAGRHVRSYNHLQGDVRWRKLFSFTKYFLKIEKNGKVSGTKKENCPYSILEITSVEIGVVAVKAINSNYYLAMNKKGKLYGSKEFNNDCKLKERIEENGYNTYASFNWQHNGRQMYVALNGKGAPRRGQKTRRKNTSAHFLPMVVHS
Follistatin-related protein 3 (Homo sapiens), sequence (O95633 whole entry, looked up): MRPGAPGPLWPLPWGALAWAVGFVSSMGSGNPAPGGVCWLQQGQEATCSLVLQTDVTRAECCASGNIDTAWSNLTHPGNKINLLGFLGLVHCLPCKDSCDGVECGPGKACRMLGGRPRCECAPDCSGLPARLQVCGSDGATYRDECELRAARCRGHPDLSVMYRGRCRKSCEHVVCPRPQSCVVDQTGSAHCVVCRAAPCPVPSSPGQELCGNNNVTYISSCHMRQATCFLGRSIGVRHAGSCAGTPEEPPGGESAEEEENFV
Neurogenic locus notch homolog protein 3 (Homo sapiens), sequence (Q9UM47 whole entry, looked up): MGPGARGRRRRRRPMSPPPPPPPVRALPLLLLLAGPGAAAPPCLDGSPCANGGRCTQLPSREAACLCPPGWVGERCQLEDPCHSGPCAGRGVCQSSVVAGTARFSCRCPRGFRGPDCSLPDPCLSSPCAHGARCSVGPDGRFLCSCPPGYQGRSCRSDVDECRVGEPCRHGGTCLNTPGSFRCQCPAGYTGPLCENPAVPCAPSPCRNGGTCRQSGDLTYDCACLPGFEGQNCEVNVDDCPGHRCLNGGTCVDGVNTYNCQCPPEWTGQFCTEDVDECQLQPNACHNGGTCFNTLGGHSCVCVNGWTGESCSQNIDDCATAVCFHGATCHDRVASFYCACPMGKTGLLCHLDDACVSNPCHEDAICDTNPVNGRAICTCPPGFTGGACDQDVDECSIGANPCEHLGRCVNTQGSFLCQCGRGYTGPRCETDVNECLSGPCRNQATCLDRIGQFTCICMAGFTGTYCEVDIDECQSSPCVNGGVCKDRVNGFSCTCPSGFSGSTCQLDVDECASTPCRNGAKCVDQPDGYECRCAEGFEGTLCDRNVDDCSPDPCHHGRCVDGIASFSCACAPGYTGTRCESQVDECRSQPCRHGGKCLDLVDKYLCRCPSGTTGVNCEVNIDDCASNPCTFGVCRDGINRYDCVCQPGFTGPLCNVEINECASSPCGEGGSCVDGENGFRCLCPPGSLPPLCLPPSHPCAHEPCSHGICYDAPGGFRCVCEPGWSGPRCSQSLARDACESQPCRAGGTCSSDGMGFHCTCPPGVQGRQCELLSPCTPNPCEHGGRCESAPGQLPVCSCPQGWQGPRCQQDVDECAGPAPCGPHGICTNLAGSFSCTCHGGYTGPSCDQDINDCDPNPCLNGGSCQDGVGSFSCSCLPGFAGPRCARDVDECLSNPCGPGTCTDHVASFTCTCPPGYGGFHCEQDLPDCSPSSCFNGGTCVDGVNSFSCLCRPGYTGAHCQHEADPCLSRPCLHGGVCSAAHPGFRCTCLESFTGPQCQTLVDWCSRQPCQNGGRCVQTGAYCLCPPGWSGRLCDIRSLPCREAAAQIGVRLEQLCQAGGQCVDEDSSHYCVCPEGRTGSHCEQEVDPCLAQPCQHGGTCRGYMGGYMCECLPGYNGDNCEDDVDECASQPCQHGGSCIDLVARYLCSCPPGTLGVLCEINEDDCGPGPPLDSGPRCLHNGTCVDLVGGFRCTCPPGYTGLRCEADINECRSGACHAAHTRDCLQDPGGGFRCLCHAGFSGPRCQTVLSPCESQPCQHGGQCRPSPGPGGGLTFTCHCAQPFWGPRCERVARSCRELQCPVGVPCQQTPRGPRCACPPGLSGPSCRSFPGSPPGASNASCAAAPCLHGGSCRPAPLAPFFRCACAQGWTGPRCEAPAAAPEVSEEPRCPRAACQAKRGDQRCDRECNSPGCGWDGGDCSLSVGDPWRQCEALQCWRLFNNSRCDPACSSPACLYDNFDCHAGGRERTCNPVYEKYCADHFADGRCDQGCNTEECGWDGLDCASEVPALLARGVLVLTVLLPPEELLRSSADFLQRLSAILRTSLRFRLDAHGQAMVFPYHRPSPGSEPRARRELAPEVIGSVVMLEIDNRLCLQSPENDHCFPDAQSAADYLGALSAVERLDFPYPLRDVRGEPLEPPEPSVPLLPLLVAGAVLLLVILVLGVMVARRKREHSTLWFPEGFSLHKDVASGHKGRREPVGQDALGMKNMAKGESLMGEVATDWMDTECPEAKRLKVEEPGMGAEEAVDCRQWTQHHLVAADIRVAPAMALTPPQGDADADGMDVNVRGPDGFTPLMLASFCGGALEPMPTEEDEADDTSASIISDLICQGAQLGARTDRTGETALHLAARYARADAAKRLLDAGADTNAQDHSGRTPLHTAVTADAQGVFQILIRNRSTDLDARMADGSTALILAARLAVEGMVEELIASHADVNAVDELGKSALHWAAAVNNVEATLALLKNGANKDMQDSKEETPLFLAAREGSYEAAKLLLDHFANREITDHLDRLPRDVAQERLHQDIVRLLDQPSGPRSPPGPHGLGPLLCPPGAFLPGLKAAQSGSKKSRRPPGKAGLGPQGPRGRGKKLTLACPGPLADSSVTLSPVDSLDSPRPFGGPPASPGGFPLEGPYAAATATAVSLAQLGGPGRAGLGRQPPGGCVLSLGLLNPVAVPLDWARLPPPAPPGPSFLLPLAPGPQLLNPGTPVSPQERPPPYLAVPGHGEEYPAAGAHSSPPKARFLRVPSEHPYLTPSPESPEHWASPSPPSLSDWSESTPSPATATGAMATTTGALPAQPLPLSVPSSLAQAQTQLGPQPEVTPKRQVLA
Torsin-1A-interacting protein 2 (Homo sapiens), sequence (Q8NFQ8 whole entry, looked up): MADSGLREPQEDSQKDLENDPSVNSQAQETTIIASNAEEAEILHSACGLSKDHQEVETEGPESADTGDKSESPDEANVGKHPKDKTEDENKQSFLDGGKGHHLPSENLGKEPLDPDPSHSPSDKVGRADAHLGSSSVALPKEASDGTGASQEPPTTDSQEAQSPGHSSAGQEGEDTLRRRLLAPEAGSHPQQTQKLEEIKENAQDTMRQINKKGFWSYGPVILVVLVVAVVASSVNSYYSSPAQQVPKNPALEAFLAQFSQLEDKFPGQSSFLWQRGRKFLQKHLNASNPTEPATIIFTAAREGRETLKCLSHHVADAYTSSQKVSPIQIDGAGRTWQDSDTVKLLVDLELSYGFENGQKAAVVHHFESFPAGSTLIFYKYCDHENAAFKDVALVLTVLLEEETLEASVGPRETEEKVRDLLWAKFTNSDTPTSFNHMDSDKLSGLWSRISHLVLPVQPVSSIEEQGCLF

Turning to `CC(CCC(=O)OC[C@H]1O[C@H](C#Cc2ccccc2)C=C[C@@H]1Oc1ccc(C)cc1)=NO[C@H](C)c1cn([C@H](CO)Cc2ccccc2)nn1`, the composite z-score in [1] was 1.05; in [5], 1.05; in [7], -0.239; in experiment [8], 0.689; in [9], 0.695; in experiment [10], -0.17. The composite z-score is 0.708 in experiment [11]; -0.164 in [12]; -0.532 in [13]; 0.17 in experiment [15]; 0.197 in [16]; 0.217 in experiment [17]. For the same compound, the composite z-score in experiment [18] was determined as 1.12; in experiment [19] it was 0.655; in experiment [20], 0.282. In addition, the z-score in experiment [2] is 1.62 (inactive); in experiment [3], -0.372 (inactive); in experiment [4], 1.31 (inactive); in experiment [6], 0.171 (inactive); in experiment [14], 0.448 (inactive).

On to `CO[C@@H]1COC(=O)[C@H](CCSC)NC(=O)CC=C[C@@H](C)COC(=O)[C@H](C)NC(=O)CC=C[C@H]1C`, for which the composite z-score in experiment [1] is 1.39; in experiment [5], -0.0068; in [7], -0.247; in [8] it was 0.783; in [9], 0.989; in experiment [10] it was -0.201. Besides, the composite z-score in experiment [11] is 0.931; in experiment [12], -0.34; in [13] it was -0.833; in experiment [15], 0.816; in experiment [16] it was 0.856; in [17], 0.953. Besides, the composite z-score in experiment [18] was 1.1; in [19] it was 1.19; in experiment [20] it was -0.0263. Moreover, the z-score was 0.153 (inactive) in experiment [2]; -0.266 (inactive) in experiment [3]; 0.291 (inactive) in experiment [4]; 1.01 (inactive) in experiment [6]; 0.0885 (inactive) in experiment [14].

As for `CCc1cc2c(nc1CC)CCN(CCC(C)=NOC[C@H]1O[C@H](c3ccccc3)C=C[C@@H]1Oc1ccc(OC)cc1)C2`, the composite z-score in [1] was 0.841; in experiment [5], 0.825; in experiment [7], -0.164; in experiment [8] it was 0.0346; in experiment [9], 0.215; in experiment [10], -0.0549. In addition, the composite z-score in [11] was 0.507; in [12], 0.46; in [13], 0.0691; in [15] it was -0.344; in [16] it was -0.26; in experiment [17] it was -0.0924. Besides, the values for the composite z-score in experiment [18], in experiment [19] and in [20] were -0.0668, -0.159 and 0.813, respectively. Also, the z-score in [2] was -0.837 (inactive); in experiment [3], -5.85 (inactive); in experiment [4], -0.473 (inactive); in experiment [6] it was -0.782 (inactive); in [14], -1.47 (inactive).

Turning to `CC(C)=CCCC(C)=CCON=C1C[C@@H](O)[C@@H](O)[C@@H]2[C@@H]3C(=O)N(c4ccc(F)cc4F)C(=O)[C@@H]3CC[C@@H]12`, the composite z-score in experiment [1] is 1.11; in [5], -0.0426; in experiment [7], 0.0054; in [8] it was 0.888; in [9], 0.678; in experiment [10], -0.0381. Moreover, the composite z-score in experiment [11] is 0.476; in experiment [12] it was -0.324; in experiment [13], -0.497; in [15], 0.601; in experiment [16] it was -0.0599; in experiment [17] it was 0.628. For the same compound, the composite z-score in experiment [18] was found to be 0.806; in experiment [19] it was 0.926; in [20], 1.04. For the same compound, the z-score is 0.918 (inactive) in experiment [2]; -2.43 (inactive) in [3]; -0.496 (inactive) in experiment [4]; 1.34 (inactive) in experiment [6]; -0.118 (inactive) in experiment [14].

As for `O=C1[C@H]2[C@H]3[C@H](O)[C@H](O)CC(=NO[C@@H]4O[C@H](CO)[C@@H](O)[C@H](O)[C@H]4O)[C@H]3CC[C@H]2C(=O)N1c1cccc(Oc2ccccc2)c1`, the composite z-score was 0.69 in experiment [1]; 0.543 in [5]; -0.253 in experiment [7]; 0.329 in experiment [8]; 0.861 in experiment [9]; -0.0549 in [10]. Further, the composite z-score is 0.0739 in experiment [11]; -0.187 in experiment [12]; -0.478 in experiment [13]; 0.73 in experiment [15]; 0.67 in experiment [16]; 0.508 in experiment [17]. Also, the composite z-score in experiment [18] is 0.598; in experiment [19] it was 0.71; in experiment [20], -0.204. The z-score in experiment [2] is -0.513 (inactive); in [3] it was 0.0816 (inactive); in experiment [4], -0.642 (inactive); in [6] it was 0.563 (inactive); in experiment [14] it was 0.0512 (inactive).
